What all share (test): HT-SELEX; 20 mM HEPES pH 7, 140 mM KCl, 5 mM NaCl, 1 mM K2HPO4, 2 mM MgSO4, 100 uM EGTA, ZnSO4, 0.1% Tween20; room temperature, 1 h; high values mean tight binding
Common to all, as to conditions: protein: ivt; tags: eGFP (N-terminal); dsDNA, one strand shown

In assay [1] the target is ZNF721 full-length (Homo sapiens, UniProt Q8TF20-2 1-923). In a few lines:
(§1)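 Full-length or DNA-binding-domain forms of a tagged transcription factor were produced in HEK293 lysate or cell-free extract and immobilised on beads. Incubation with a randomized 40-base DNA library ran for 1 h at room temperature in HEPES/KCl low-stringency buffer with Tween20, after which bound DNA was washed, heat-eluted, PCR-amplified over successive cycles and Illumina-sequenced. Binding strength is given as the relative k-mer count in selected reads, higher for tighter binding.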

In assay [2] the target is ZNF721 DBD1 (Homo sapiens, UniProt Q8TF20-2 29-461). The essentials:
as §1

For assay [3], the target named is ZNF721 DBD2 (Homo sapiens, UniProt Q8TF20-2 395-923). In a few lines:
as §1

Chain of ZNF721 DBD2 (Q8TF20 383-911): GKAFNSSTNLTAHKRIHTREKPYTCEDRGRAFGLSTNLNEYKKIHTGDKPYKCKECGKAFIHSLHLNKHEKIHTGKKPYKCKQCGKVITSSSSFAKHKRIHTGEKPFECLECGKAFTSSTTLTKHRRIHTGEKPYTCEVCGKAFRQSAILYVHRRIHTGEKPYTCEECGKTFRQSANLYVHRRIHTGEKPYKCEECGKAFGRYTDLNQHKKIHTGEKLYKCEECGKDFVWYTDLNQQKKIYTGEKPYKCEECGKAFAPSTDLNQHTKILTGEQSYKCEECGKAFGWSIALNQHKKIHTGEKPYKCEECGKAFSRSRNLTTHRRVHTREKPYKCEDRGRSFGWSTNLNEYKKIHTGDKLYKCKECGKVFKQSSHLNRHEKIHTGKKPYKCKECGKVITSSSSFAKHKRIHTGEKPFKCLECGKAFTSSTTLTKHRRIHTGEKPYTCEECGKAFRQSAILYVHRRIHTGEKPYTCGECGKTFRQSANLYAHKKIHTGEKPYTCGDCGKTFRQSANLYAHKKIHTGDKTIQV
Chain of ZNF721 full-length (Q8TF20 other isoform, or with tags, fused parts or gaps): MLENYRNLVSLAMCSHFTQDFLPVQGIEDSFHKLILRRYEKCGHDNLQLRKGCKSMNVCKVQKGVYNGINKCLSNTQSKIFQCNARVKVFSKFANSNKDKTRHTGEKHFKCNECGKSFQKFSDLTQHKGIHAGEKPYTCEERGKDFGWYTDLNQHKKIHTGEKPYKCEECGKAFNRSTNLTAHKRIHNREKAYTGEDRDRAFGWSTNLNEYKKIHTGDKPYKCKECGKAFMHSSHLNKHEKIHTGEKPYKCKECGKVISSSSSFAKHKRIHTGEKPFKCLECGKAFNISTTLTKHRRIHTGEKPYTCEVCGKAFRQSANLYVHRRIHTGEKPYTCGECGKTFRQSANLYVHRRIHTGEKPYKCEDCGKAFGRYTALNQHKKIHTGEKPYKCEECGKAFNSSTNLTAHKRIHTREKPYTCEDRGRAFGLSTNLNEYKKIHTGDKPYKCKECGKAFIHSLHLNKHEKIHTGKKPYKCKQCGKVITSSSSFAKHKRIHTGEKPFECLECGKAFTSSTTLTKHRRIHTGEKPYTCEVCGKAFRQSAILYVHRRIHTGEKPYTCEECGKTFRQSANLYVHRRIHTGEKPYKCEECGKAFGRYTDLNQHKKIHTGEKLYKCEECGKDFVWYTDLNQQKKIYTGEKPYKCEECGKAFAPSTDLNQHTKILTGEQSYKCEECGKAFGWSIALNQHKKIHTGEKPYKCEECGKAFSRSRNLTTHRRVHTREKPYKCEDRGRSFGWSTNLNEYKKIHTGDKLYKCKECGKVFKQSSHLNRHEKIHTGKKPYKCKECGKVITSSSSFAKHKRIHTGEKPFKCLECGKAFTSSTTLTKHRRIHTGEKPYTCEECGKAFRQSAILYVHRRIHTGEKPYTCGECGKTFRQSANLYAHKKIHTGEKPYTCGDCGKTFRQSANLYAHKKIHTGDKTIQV
Chain of ZNF721 DBD1 (Q8TF20 17-449): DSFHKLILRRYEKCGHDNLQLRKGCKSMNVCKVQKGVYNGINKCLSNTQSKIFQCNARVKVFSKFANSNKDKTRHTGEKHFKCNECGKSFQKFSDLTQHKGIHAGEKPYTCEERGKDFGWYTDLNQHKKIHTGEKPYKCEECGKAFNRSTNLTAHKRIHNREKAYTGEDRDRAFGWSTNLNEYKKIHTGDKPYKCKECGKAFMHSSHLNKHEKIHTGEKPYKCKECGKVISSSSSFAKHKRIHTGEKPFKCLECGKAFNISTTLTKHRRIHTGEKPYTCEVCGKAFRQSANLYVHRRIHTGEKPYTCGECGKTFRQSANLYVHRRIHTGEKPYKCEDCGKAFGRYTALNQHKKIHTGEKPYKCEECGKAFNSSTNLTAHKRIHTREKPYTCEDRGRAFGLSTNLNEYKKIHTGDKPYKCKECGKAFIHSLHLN

As for CCTCCCCACC, the binding signal in assay [1] is 0.255 relative 10-mer count; in assay [2], 0.0111 relative 10-mer count; in assay [3], 0.00791 relative 10-mer count.
Turning to CTCCCCCCCC, the results for the binding signal in assay [1], in assay [2] and in assay [3] were 0.158 relative 10-mer count, 0.00761 relative 10-mer count and 0.003 relative 10-mer count, respectively.
For CCTACCCCCC the same measures were 0.127 relative 10-mer count, 0.00555 relative 10-mer count and 0.00707 relative 10-mer count.
For the sequence CCCCACCTCC, the binding signal in assay [1] was determined as 0.24 relative 10-mer count; in assay [2], 0.0128 relative 10-mer count; in assay [3], 0.00575 relative 10-mer count.
The matching figures for AAGCGTACCC: 0.208 relative 10-mer count, 0.104 relative 10-mer count and 0.0138 relative 10-mer count.
In the case of AAGCGTATCC, the binding signal in assay [1] is 0.108 relative 10-mer count; in assay [2] it was 0.0756 relative 10-mer count; in assay [3] it was 0.00863 relative 10-mer count.
In the case of CACGCCACCC, the binding signal in assay [1] is 0.103 relative 10-mer count; in assay [2] it was 0.00344 relative 10-mer count; in assay [3] it was 0.00587 relative 10-mer count.
In the case of CCACCCCGCC, the figures for the binding signal in assay [1], in assay [2] and in assay [3] were 0.263 relative 10-mer count, 0.00894 relative 10-mer count and 0.00503 relative 10-mer count, respectively.
Consider CCCCCTTCCC, for which the binding signal in assay [1] came to 0.122 relative 10-mer count; in assay [2], 0.00537 relative 10-mer count; in assay [3] it was 0.00264 relative 10-mer count.
Consider CGTCCCCCCC, for which the figures for the binding signal in assay [1], in assay [2] and in assay [3] were 0.126 relative 10-mer count, 0.00619 relative 10-mer count and 0.00108 relative 10-mer count, respectively.
ACAAAAAAAG: the binding signal in assay [1] was found to be 0.12 relative 10-mer count; in assay [2] it was 0.0121 relative 10-mer count; in assay [3], 0.0533 relative 10-mer count.
With CCACCACCAC, the binding signal in assay [1] came to 0.19 relative 10-mer count; in assay [2] it was 0.00688 relative 10-mer count; in assay [3], 0.00647 relative 10-mer count.
The matching figures for ACCCGCCCCA: 0.109 relative 10-mer count, 0.00307 relative 10-mer count and 0.0012 relative 10-mer count.
The matching figures for CCCACGACCC: 0.107 relative 10-mer count, 0.00564 relative 10-mer count and 0.0018 relative 10-mer count.
Turning to GTGGGGGGGA, the binding signal was found to be 0.145 relative 10-mer count in assay [1], 0.00587 relative 10-mer count in assay [2] and 0.00348 relative 10-mer count in assay [3].
For the sequence CTCCCACCAC, the binding signal in assay [1] was determined as 0.11 relative 10-mer count; in assay [2], 0.00752 relative 10-mer count; in assay [3], 0.00599 relative 10-mer count.
For AGGGGGCGGG the same measures were 0.128 relative 10-mer count, 0.00463 relative 10-mer count and 0.0012 relative 10-mer count.
The matching figures for CCCACCCCAG: 0.114 relative 10-mer count, 0.00321 relative 10-mer count and 0.00156 relative 10-mer count.
For ACAAAAAAAA the same measures were 0.179 relative 10-mer count, 0.0167 relative 10-mer count and 0.0899 relative 10-mer count.
As for CACCCCCAAC, the binding signal came out at 0.118 relative 10-mer count in assay [1], 0.00514 relative 10-mer count in assay [2] and 0.0114 relative 10-mer count in assay [3].
For GCCCCGCCCC the same measures were 0.124 relative 10-mer count, 0.00436 relative 10-mer count and 0.00156 relative 10-mer count.
The matching figures for AAAAAAAGGT: 0.117 relative 10-mer count, 0.00583 relative 10-mer count and 0.0857 relative 10-mer count.
For CCCCCGCGCC the same measures were 0.116 relative 10-mer count, 0.00381 relative 10-mer count and 0.00336 relative 10-mer count.
With GAAGCGTACC, the values for the binding signal in assay [1], in assay [2] and in assay [3] were 0.104 relative 10-mer count, 0.0792 relative 10-mer count and 0.0018 relative 10-mer count, respectively.
Regarding AGCGTACCCA, the binding signal is 0.188 relative 10-mer count in assay [1], 0.0311 relative 10-mer count in assay [2] and 0.162 relative 10-mer count in assay [3].
For CTTTTTTTTA the same measures were 0.14 relative 10-mer count, 0.0207 relative 10-mer count and 0.0588 relative 10-mer count.
For AAGCATACCC, the binding signal amounted to 0.253 relative 10-mer count in assay [1], 0.076 relative 10-mer count in assay [2] and 0.0243 relative 10-mer count in assay [3].
For CCAAAAAAAC the same measures were 0.106 relative 10-mer count, 0.0017 relative 10-mer count and 0.082 relative 10-mer count.
Regarding GCCCCACCAC, the results for the binding signal in assay [1], in assay [2] and in assay [3] were 0.137 relative 10-mer count, 0.00555 relative 10-mer count and 0.00743 relative 10-mer count, respectively.
For AGGGTGGGGG the same measures were 0.202 relative 10-mer count, 0.0102 relative 10-mer count and 0.00563 relative 10-mer count.
